# Measurements: PubChem BioAssay (EPA / NIEHS)
# Activity calls are given as the source filed them. Rule for the calls: active = hit-call score of the fitted dose curve at least 0.9, where 1 is the maximum; inactive = score below 0.9.
# Read-out: Macrophage colony-stimulating factor (MCSF), CSF1 (gene 1435)
# Test: BSK_LPS_MCSF: BioMAP Diversity Plus: LPS Assay for Macrophage colony-stimulating factor (MCSF) Biomarker Activity (AID 2283083)
# Conditions: primary human HUVEC with PBMC; actives raise or lower the signal
# Procedure, shortened: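 Bidirectional fit versus DMSO of ELISA-measured M-CSF in co-cultured human umbilical vein endothelial cells and PBMC, sampled 24 h after dosing.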
SMILES,AC50,outcome
CC(C)(C)CC(C)(C)c1ccc(O)cc1,9.26 µM (active),–
CCNc1nc(NC(C)(C)C)nc(SC)n1,–,inactive
CC(=O)[O][Hg][c]1ccccc1,0.989 µM (active),–
Nc1cccc2ccccc12,–,inactive
ClCC(Cl)CCl,–,inactive
CCOP(=S)(OCC)Oc1nc(Cl)c(Cl)cc1Cl,20 µM (active),–
CCOP(=S)(OCC)SCSP(=S)(OCC)OCC,2.72 µM (active),–
CCOP(=S)(OCC)SCCS(=O)(=O)CC,–,inactive
CCOP(=S)(OCC)Oc1ccc(S(C)=O)cc1 (configuration not stated),–,inactive
COC[C@H](C)N(C(=O)CCl)c1c(C)csc1C,–,inactive
ClC(Cl)=C(Cl)C(Cl)=C(Cl)Cl,32.1 µM (active),–
COC(=O)Cc1ccccc1,–,inactive
O=[N+]([O-])c1ccc(O)c([N+](=O)[O-])c1,–,inactive
Nc1ncc([N+](=O)[O-])s1,–,inactive
NC(=S)Nc1ccccc1,–,inactive
CCC(C)(C)c1ccc(O)c(C(C)(C)CC)c1,18.4 µM (active),–
O=C(O)CCC(F)(C(F)(F)F)C(F)(F)F,–,inactive
CCCCC(CC)CO[N+](=O)[O-] (configuration not stated),–,inactive

# Read-out: Tissue Factor, F3 (gene 2152)
# Test: BSK_LPS_TissueFactor: BioMAP Diversity Plus: LPS Assay for Tissue Factor Biomarker Activity (AID 2283084)
# Conditions: primary human HUVEC with PBMC; actives raise or lower the signal
# Procedure, shortened: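 Read-out: CD142 ELISA, 24 h. System: LPS-driven human endothelial/PBMC co-culture. Analysis: up- or down-signal fitted against DMSO.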
SMILES,outcome,AC50
O=C(O)C(Cl)(Cl)Cl,inactive,–
Oc1cccc2cccnc12,inactive,–
CC(=O)OC(c1ccccc1)C(Cl)(Cl)Cl (configuration not stated),inactive,–
C[C@]12CCC(=O)C[C@@H]1CC[C@@H]1[C@@H]2CC[C@]2(C)[C@@H](O)CC[C@@H]12,inactive,–
COP(=S)(OC)Oc1ccc(Sc2ccc(OP(=S)(OC)OC)cc2)cc1,inactive,–
C(=NC1CCCCC1)=NC1CCCCC1,–,34.8 µM (active)
COc1cc(OC)nc(NC(=O)NS(=O)(=O)c2ncccc2C(=O)N(C)C)n1,inactive,–
CC12CC1(C)C(=O)N(c1cc(Cl)cc(Cl)c1)C2=O (configuration not stated),inactive,–
COC(=O)c1sccc1S(=O)(=O)NC(=O)Nc1nc(C)nc(OC)n1,inactive,–
C=C(C)C(=O)[O][Sn]([CH2]CCC)([CH2]CCC)[CH2]CCC,–,0.148 µM (active)
CC(C)(C)c1cc(O)ccc1O,–,20 µM (active)
CC(C)(c1ccccc1)c1ccc(O)c(C(C)(C)c2ccccc2)c1,–,12.6 µM (active)
CCCCCCCCc1ccc(O)cc1,–,38.1 µM (active)
O=C(Nc1ccc2[nH]ccc2c1)c1cc2cc(F)ccc2n1Cc1cccc(F)c1,–,8.59 µM (active)
O=C(OC1CCCCC1)c1ccccc1C(=O)OC1CCCCC1,–,20.9 µM (active)
C=CC(=O)OCCCCCC(C)C,inactive,–
CC(C)(C)CC(C)(C)c1ccc(O)cc1,–,9.02 µM (active)

SMILES,outcome,AC50
CCNc1nc(NC(C)(C)C)nc(SC)n1,inactive,–
CC(=O)[O][Hg][c]1ccccc1,–,1.99 µM (active)
Nc1cccc2ccccc12,–,9.83 µM (active)
ClCC(Cl)CCl,inactive,–
CCOP(=S)(OCC)Oc1nc(Cl)c(Cl)cc1Cl,inactive,–
CCOP(=S)(OCC)SCSP(=S)(OCC)OCC,inactive,–
CCOP(=S)(OCC)SCCS(=O)(=O)CC,inactive,–
CCOP(=S)(OCC)Oc1ccc(S(C)=O)cc1 (configuration not stated),inactive,–
COC[C@H](C)N(C(=O)CCl)c1c(C)csc1C,inactive,–
ClC(Cl)=C(Cl)C(Cl)=C(Cl)Cl,–,33.2 µM (active)
COC(=O)Cc1ccccc1,inactive,–
O=[N+]([O-])c1ccc(O)c([N+](=O)[O-])c1,inactive,–
Nc1ncc([N+](=O)[O-])s1,inactive,–
NC(=S)Nc1ccccc1,inactive,–
CCC(C)(C)c1ccc(O)c(C(C)(C)CC)c1,–,15.9 µM (active)
O=C(O)CCC(F)(C(F)(F)F)C(F)(F)F,inactive,–
CCCCC(CC)CO[N+](=O)[O-] (configuration not stated),inactive,–
